Only some compounds are listed: those with a hit (about 8% of all), similar ones and a draw of the others.
HCV inhibitor: inhibitors of hepatitis C virus infection | Potency, µM (highest dose often 41.8 µM), for inactives: top-dose activity change, negative = inhibition, hits mostly inhibitors | 340,000 compounds, 3.4% hits | Huh7.5.1 HCVcc-Cre infection, luciferase reporter, 44 h | AID 651820; active means well fitted inhibition curve with a large enough effect; inconclusive means small, poorly fitted or top-dose-only effect, or another doubt; inactive means no such curve, though single readings can be large or run the other way; further: potency means the concentration at half of the fitted maximal effect; on the % scale 0 is the no-effect control and ±100 the full control effect
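Luciferase read-out (15 sec integration) after a 15 min room-temperature substrate step quantifies HCVcc-Cre infection. Cells, 1,000 per well, had compound added 4 h post-plating, then virus at ~0.5 moi, and were cultured 44 h.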
MARV entry inh: inhibitors of Marburg virus binding or cell entry; Marburg virus pseudotyped entry inhibition, cell reporter; Potency, µM (highest dose often 37.8 µM), for inactives: at the top dose activity change, negative = inhibition, actives largely listed as inhibitors; 300,000 compounds, 1.8% hits; calls by dose curve; tested in HEK293 cells; further: potency means the concentration at half of the fitted maximal effect; on the % scale 0 is the no-effect control and ±100 the full control effect
SARS PLP yeast: blocks SARS-CoV papain-like protease in a yeast assay; S. cerevisiae expressing SARS-CoV PLpro, growth rescue; 330,000 compounds, 0.19% hits; Potency, µM (top dose mostly 32.9 µM), for inactives: top-dose activity, positive = growth rescue, usual class: activators; calls by dose curve; further: potency means the concentration at half of the fitted maximal effect; 0% is about no effect; nearly all actives have a fitted effect of over 55% in size
LASV entry inh: inhibitors of Lassa virus binding or cell entry | Lassa virus pseudotype entry inhibition, cell reporter | 300,000 compounds, 1.2% hits | Potency, µM (highest dose often 37.9 µM), inactives show at the highest dose activity change, negative = inhibition, actives largely listed as inhibitors | AID 540256; calls by dose curve; tested in HEK293 cells; further: potency means the concentration at half of the fitted maximal effect; on the % scale 0 is the no-effect control and ±100 the full control effect; nearly all actives have a fitted effect of over 50% in size
HCMV inh: blocks human cytomegalovirus replication. activity change, negative = inhibition, % at 57.5 µM. HFF cells, HCMV-luciferase reporter, 72 h; hits give low values. 410,000 compounds, 4.5% hits; in the data active means activity change below about -60%; inconclusive means no clear call, values can overlap the other calls; inactive means above about -39%; further: on the % scale 0 is the no-effect control and ±100 the full control effect
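Human foreskin fibroblasts infected with luciferase-reporter HCMV at MOI 1 PFU/cell, compounds at two doses. Luciferase measured 72 h post infection; normalized to buffer-only basal and Salinomycin (10uM) controls.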
FMDV antiviral: foot and mouth disease virus antiviral activity; FMDV antiviral cell-based qHTS; AID 1159524; Potency, µM (titrated, usually from 57.9 µM), without a hit: top-dose activity change, negative = inhibition, hits mostly inhibitors; 410,000 compounds, 1.2% hits; calls by dose curve; tested in HEK293T cells; further: read-out not given here; potency means the concentration at half of the fitted maximal effect; on the % scale 0 is the no-effect control and ±100 the full control effect; nearly all actives have a fitted effect of over 45% in size
Numbers without * were called inactive; ? = inconclusive; . = not tested or not shown; + = active, no number; [ ] = remark or other dose.

SMILES | HCV inhibitor | MARV entry inh | SARS PLP yeast | LASV entry inh | HCMV inh | FMDV antiviral
COc1ccc(N(C)C(=O)Cn2cc(S(=O)(=O)N3CCN(c4ccccc4F)CC3)c3ccccc3c2=O)c(OC)c1 | . | ? | . | -2.0%[46.1 µM] | 0.1 | 0.0%
Cc1ccccc1OCCSc1nc2ccc(NC(=O)c3cccc(F)c3)cc2s1 | . | 9.6%[46.1 µM] | . | 16.5%[46.1 µM] | -32.6 | -4.1%
O=C(Nc1ccc(F)cc1F)c1cccc(C(=O)Nc2ccc(F)cc2F)n1 | -15.0% | 7.6% | 28.3% | 6.7% | -99.1* | -9.8%
O=C(c1ccc(CS(=O)(=O)c2c(Cl)cccc2Cl)o1)N1CCN(c2ccccn2)CC1 | -12.7% | . | -1.2% | . | -65.9* | ?
Cc1cc(N2CCN(C)CC2)nc2ccc(NC(=O)c3ccc(C(C)(C)C)cc3)cc12 | . | ? | . | 4.8%[46.1 µM] | -106.2* | ?
CC(NC(=O)c1ccco1)C(c1cccs1)N1CCN(c2ccc(F)cc2)CC1 (stereo not given) | 10µM* | ? | -21.1% | ? | ? | .
CCOC(=O)C1=CN(CCNC(=O)OC(C)(C)C)C(=O)NC1c1ccccc1 (stereo not given) | . | 20.7%[14.2 µM] | . | . | . | .
O=C(CCn1cccn1)N1CCCC(N2CCN(c3cccc(C(F)(F)F)c3)CC2)C1 (stereo not given) | -23.4% | -20.8% | 1.2% | ? | -61.9* | -8.0%
O=C(Nc1ccc2oc(=O)ccc2c1)c1ccc(-c2ccc(Cl)cc2)o1 | 11.9% | ? | -6.3% | -2.5% | -8.2 | -14.6%
c1cncc(-c2nc(NCc3cccs3)c3ccccc3n2)c1 | -29.6% | -27.0%[46.1 µM] | -0.9% | -7.5% | ? | ?
O=[N+]([O-])c1cccc(S(=O)(=O)Nc2ccc(Cc3ccncc3)cc2)c1 | ? | . | 2.3% | . | 0.0 | -29.4%
CCOC(=O)c1c(NC(=O)c2cc(-c3cccc(Cl)c3)on2)sc(C(C)=O)c1C | . | -10.8%[46.1 µM] | . | -17.4%[46.1 µM] | 5.9 | -5.2%
S=C1NC[C@H](Cc2ccccc2)N1CC1CCN(CCCC2CCCCC2)CC1 | . | . | . | . | -104.8* | .
CCn1c2ccccc2c2cc(NC(=O)COC(=O)Cc3cn4ccsc4n3)ccc21 | 5.62µM* | -8.0% | 2.6% | -1.2% | 16.4 | -12.2%
O=C(Cc1ccccc1F)Nc1ccc2c(c1)CCC2 | -2.9% | ? | -2.6% | -3.4% | -15.0 | 50.6%
COc1cc2c(=O)c(S(=O)(=O)c3ccc(F)cc3)cn(Cc3ccccc3C)c2cc1OC | . | -0.8%[46.1 µM] | . | -27.7%[46.1 µM] | 4.7 | -14.8%
Cn1c(-c2ccc(-c3ccccc3)cc2)c[nH]c1=S | 5.01µM* | ? | ? | ? | ? | 19.6%
Cc1c(C(=O)N2CCCCCC2)sc2ncnc(NCC3CCCO3)c12 (stereo not given) | . | . | . | . | . | 6.2%
c1ccc(N2CCN(c3nc(NCc4ccco4)c4ccccc4n3)CC2)cc1 | 1µM* | ? | -4.3% | ? | -6.1 | 28.2µM*
COc1ccc(C(=O)N2CC(=O)Nc3ccc(F)cc3C2c2ccc(F)cc2)c(OC)c1 (stereo not given) | . | -6.7%[46.1 µM] | . | -29.3%[46.1 µM] | 3.1 | -22.7%
COc1ccccc1/C=C1\SC(=S)N(CCC(=O)NCCCn2ccnc2)C1=O | ? | . | -2.3% | . | ? | -6.6%
COc1ccc(-c2noc3c2-c2nc(-c4ccc(C)cc4)sc2CC3)cc1 | 15.9% | . | . | . | ? | -23.6%
COCC(C)NC(=O)C1CC(c2cccc(Br)c2)=NO1 (stereo not given) | 3.16µM* | 1.6% | -1.0% | 1.7% | 30.3 | 13.6%
Cc1ccc(NCc2nc3ccccc3n2C)c(C)c1 | 18.3% | 2.51µM* | -2.3% | ? | 36.8 | -0.7%
COc1ccc(-n2c(=O)c3c4c(sc3n(CC(=O)N3CCCCC3C)c2=O)CCC4)c(OC)c1 (stereo not given) | . | 5.0%[46.1 µM] | . | 0.6%[46.1 µM] | -18.5 | -11.6%
SMILES | HCV inhibitor | MARV entry inh | SARS PLP yeast | LASV entry inh | HCMV inh | FMDV antiviral
CCOc1ccccc1C1c2[nH]c3ccccc3c2C[C@H]2C(=O)N(C3CCN(Cc4ccccc4)CC3)CC(=O)N12 (stereo not given in full) | ? | 20µM* | -1.7% | ? | ? | -2.7%
Cn1ccnc1C1CCCCN1C(=O)CN1Cc2ccccc2OC(c2ccccc2F)C1 (stereo not given) | . | . | . | . | . | -3.3%
COc1ccc(CCC(=O)Nc2ccc(C)c(S(=O)(=O)N(C)C)c2)cc1OC | ? | 11.2µM* | 7.1% | -0.9% | -77.5* | 10µM*
C#CCCCO/N=C1/C[C@@H](O)[C@@H](O)[C@@H]2[C@H]3C(=O)N(c4ccc(F)cc4F)C(=O)[C@@H]3CC[C@H]12 | . | -6.1%[14.2 µM] | . | . | . | .
CCc1cc(-c2nnn(CCC3COCCO3)c2CC)cc(CC)c1-c1cn(Cc2ccc3ccccc3c2)nn1 (stereo not given) | . | . | . | . | -67.4* | ?
CC(=O)Nc1ccc(N2CCOCC2)c(S(=O)(=O)Nc2ccccc2Cl)c1 | . | . | . | . | -11.5 | 51.9%
Cc1ccccc1NC(=O)N[C@H]1CC[C@@]23CCCN2C(=O)CCC[C@H]3C1Cc1ccccc1 (stereo not given in full) | . | . | . | . | 10.2 | .
O=c1[nH]c(=S)[nH]c(O)c1/C=C1/C=c2ccccc2=N1 | ? | ? | 3.2% | ? | 71.5 | 25.1µM*
COc1ccc(Nc2nccc3c2cc(-c2cccc(C(F)(F)F)c2)n3C)c(OC)c1 | . | . | . | . | 14.8 | .
COc1ccc(CCN2CCCC(CN(C)Cc3cccc(OC)c3)C2)cc1 (stereo not given) | 7.94µM* | ? | 3.1% | ? | -17.9 | -8.4%
Cc1ccc(C#CC[N+]2(CC#Cc3ccc(C)cc3)CCCCC2)cc1 | ? | -0.6% | 2.4% | . | -100.9* | ?
CCOc1ccc(NC(=O)c2cc(F)c(F)cc2Cl)cc1OCC | -23.3% | ? | -0.8% | 3.4% | -97.8* | 0.9%
O=c1cc(C(F)(F)F)[nH]c2c(OC(F)(F)F)cccc12 | 11.3% | ? | -5.5% | 10.5%[46.1 µM] | -94.9* | ?
Cc1cccc(C(=O)Nc2cccc(C(=O)NC3CCCC3)c2)c1 | ? | . | -1.5% | . | -33.3 | -21.3%
CCn1c(-c2ccccc2F)nc2cc(NC(C)=O)cc(C(=O)NC(c3ccccn3)C(F)(F)F)c21 (stereo not given) | . | . | . | . | . | -10.0%
COc1ccc(NC(=O)Cn2c(=O)oc3cc(S(=O)(=O)NC4CCCC4)ccc32)cc1OC | . | . | . | 27.1%[46.1 µM] | + | 43.5%
NC[C@H]1O[C@@H](n2ccc(N)nc2=O)[C@H](O)[C@@H]1O | . | . | . | . | -86.8* | -13.0%
Cc1cc(N2CCOCC2)nc2ccc(NC(=O)CCC(=O)N3CCN(c4ccccc4F)CC3)cc12 | 22.4µM* | ? | 0.4% | ? | 10.7 | -7.1%
Cc1ccc(NC2=C(Cl)C(=O)c3ccccc3C2=O)cc1 | 7.08µM* | ? | 15.6% | 12.6µM* | 39.2 | -37.3%
O=C(Cc1cccc(F)c1)Nc1ccc2c(c1)CCC2 | -2.3% | 23.0%[46.1 µM] | -0.2% | -0.1% | -98.2* | 38.5%
CCCNC(=O)c1ccc(C2SCC(=O)N2CCc2ccccc2)cc1 (stereo not given) | ? | -18.6% | 3.4% | 10µM* | -34.2 | -27.0%
CC(=O)N1CCN(S(=O)(=O)c2cccc(C(=O)Nc3nc4c(s3)CCCC4)c2)CC1 | ? | ? | 0.2% | -23.7% | 18.0 | -17.4%
CC(=O)c1ccc(OCCCC(=O)Nc2cc(S(=O)(=O)N(C)C)ccc2C)cc1 | -15.5% | -22.1% | -2.5% | -6.6% | 67.8 | 4.6%

Source: PubChem BioAssay (National Center for Advancing Translational Sciences (NCATS))
